Here are results for 35 compounds from PubChem BioAssay (Tox21).

Values without a mark were called inactive. Calls of active or inactive are those of the source. Calls come from the whole dose curve; as a rule, active = well fitted curve in the direction sought with a large enough effect in the repeat runs; inconclusive = weak or mixed curves; inactive = flat fitted curve, though single readings scatter.
% is set by controls: 0 for no effect and ±100 for the full control effect.

The first assay in a line: qHTS assay to test for compound auto fluorescence at 590 nm (red) in HepG2 cell free culture (AID 720684). To be noted: cell-free medium autofluorescence, red 540/590 nm; series mostly up to 91.3 µM; fluorescence, % of Rose Bengal: at the top concentration. In outline: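 Red fluorescence (540 nm excitation, 590 nm emission) was measured after compound transfer into cell-free MEM supplemented with 10% FBS. Values are equivalencies against Rose Bengal sodium.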
On the technique in general: In qHTS, concentration-response curves come from the screen itself.
Take `FC(F)(F)c1ccccc1`: the “fluorescence, % of Rose Bengal” value was -0.367%.

As to `Cc1ccc([N+](=O)[O-])cc1Cl`, the “fluorescence, % of Rose Bengal” value was 0.0244% [at 95.7 µM].

Regarding `NC(=O)Cc1cccc(C(=O)c2ccccc2)c1N`, the “fluorescence, % of Rose Bengal” value is -0.13% [at 46 µM].

`CN(C)CC[C@@H](c1ccc(Cl)cc1)c1ccccn1`: the “fluorescence, % of Rose Bengal” value is -0.239% [at 46 µM].

In the case of `COc1cc(C)ccc1C(C)C`, the “fluorescence, % of Rose Bengal” value is 0.192%.

For `CCCCC(CC)COC(=O)COc1cc(Cl)c(Cl)cc1Cl` (stereo not given), the “fluorescence, % of Rose Bengal” value is 0.27%.

In the case of `CCOc1ccc(NC(N)=O)cc1`, the “fluorescence, % of Rose Bengal” value was 0.141%.

Regarding `C1CCOC1`, the “fluorescence, % of Rose Bengal” value is 0.0464% [at 95.7 µM].

`C=C(C)C(=O)OCCOP(=O)(O)O`: the “fluorescence, % of Rose Bengal” value was 0.0409% [at 95.7 µM].

For the compound `C=Cc1ccccc1`, the compound was called inactive.

For `CC/C=C\CCOC(=O)CCCCC`, the “fluorescence, % of Rose Bengal” value was -0.277%.

In the case of `CC1CN(c2ccccc2)NC1=O` (stereo not given), the “fluorescence, % of Rose Bengal” value is 0.0539%.

Regarding `Cc1c(C(=O)NCCO)[n+](=O)c2ccccc2n1[O-]`, the “fluorescence, % of Rose Bengal” value is -0.349% [at 46 µM].

Consider `Cc1cc(S(=O)(=O)O)c(N)cc1Cl`, for which the “fluorescence, % of Rose Bengal” value is 0.0552%.

Turning to `NC1=NCC2c3ccccc3Cc3ccccc3N12` (stereo not given), the “fluorescence, % of Rose Bengal” value is -0.0509% [at 46 µM].

For `CCc1nnc(NS(=O)(=O)c2ccc(N)cc2)s1`, the “fluorescence, % of Rose Bengal” value is -0.0353% [at 46 µM].

As for `COc1ccc(Nc2ccc(OC)cc2)cc1`, the “fluorescence, % of Rose Bengal” value was -0.0223% [at 95.7 µM].

Take `O=C(O[C@@H](C(=O)O)[C@@H](OC(=O)c1ccccc1)C(=O)O)c1ccccc1`: the “fluorescence, % of Rose Bengal” value is -0.131% [at 95.7 µM].

`CCCCC(=O)O[C@]1(C(=O)CO)[C@H](C)C[C@H]2[C@@H]3CCC4=CC(=O)C=C[C@]4(C)[C@@]3(F)[C@@H](O)C[C@@]21C`: the “fluorescence, % of Rose Bengal” value is 0.0466% [at 46 µM].

Consider `C[C@@H]1CN(c2c(F)c(N)c3c(=O)c(C(=O)O)cn(C4CC4)c3c2F)C[C@H](C)N1`, for which the “fluorescence, % of Rose Bengal” value was 0.483% [at 46 µM].

`NNS(=O)(=O)c1ccc(Oc2ccc(S(=O)(=O)NN)cc2)cc1`: the “fluorescence, % of Rose Bengal” value is -0.0296%.

Turning to `CCN(CC)C(=O)N(CC)CC`, the “fluorescence, % of Rose Bengal” value is -0.372%.

As for `Cc1ccsc1C(=CCCN1CCC[C@@H](C(=O)O)C1)c1sccc1C`, the “fluorescence, % of Rose Bengal” value is 0.208% [at 46 µM].

As to `CN1CCN(c2c(F)cc3c(=O)c(C(=O)O)cn4c3c2SCC4)CC1`, the “fluorescence, % of Rose Bengal” value is 0.0101% [at 46 µM].

In the case of `CC(C)(C)C1CCCCC1=O` (stereo not given), the “fluorescence, % of Rose Bengal” value is 0.0132%.

Consider `CC1(C)C(=O)N(Cl)C(=O)N1Br`, for which the “fluorescence, % of Rose Bengal” value was -0.175%.

In the case of `Cc1c(N)cccc1N`, the “fluorescence, % of Rose Bengal” value is 0.0002% [at 95.7 µM].

`CC(=O)Nc1ccc(C)c(Cl)c1`: the “fluorescence, % of Rose Bengal” value was 0.0836%.

For the compound `CN(C)CCOc1ccccc1Cc1ccccc1`, the “fluorescence, % of Rose Bengal” value is 0.0869% [at 46 µM].

`CC(C)C(=O)OCC(C)(C)C(O)C(C)C` (stereo not given): the “fluorescence, % of Rose Bengal” value is -0.0206%.

For `OCCN1CCN(CCO)CC1`, the “fluorescence, % of Rose Bengal” value was -0.052% [at 95.7 µM].

Consider `Cc1nnc(SCC2=C(C(=O)O)N3C(=O)[C@@H](NC(=O)Cn4cnnn4)[C@H]3SC2)s1`, for which the “fluorescence, % of Rose Bengal” value is -0.034% [at 46 µM].

Regarding `CS(=O)(=O)c1ccc([C@@H](O)[C@@H](CF)NC(=O)C(Cl)Cl)cc1`, the fluorescence, % of Rose Bengal was 0.294% [at 18.6 µM].

Turning to `CCCCC1CCC(=O)O1` (stereo not given), the “fluorescence, % of Rose Bengal” value was 0.0158%.

Consider `NC/C=C/C(=O)O`, for which the “fluorescence, % of Rose Bengal” value was -0.0447% [at 46 µM].

The nature of another assay: qHTS assay to test for compound auto fluorescence at 460 nm (blue) in HepG2 cell free culture (AID 720685). To be noted: Cell-free culture medium, blue autofluorescence 405/460 nm; series mostly up to 91.3 µM; fluorescence, % of fluorescent control: at the top concentration. In outline:
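Compound (23 nL) or DMSO pinned into cell-free MEM with 10% FBS; blue fluorescence read at 405/460 nm excitation/emission, expressed as auto-fluorescence equivalency to triamterene.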
Take `FC(F)(F)c1ccccc1`: the “fluorescence, % of fluorescent control” value is -0.115%.

On to `Cc1ccc([N+](=O)[O-])cc1Cl`, for which the “fluorescence, % of fluorescent control” value was 0.116% [at 95.7 µM].

As for `NC(=O)Cc1cccc(C(=O)c2ccccc2)c1N`, the “fluorescence, % of fluorescent control” value is 0.0099% [at 46 µM].

`CN(C)CC[C@@H](c1ccc(Cl)cc1)c1ccccn1`: the “fluorescence, % of fluorescent control” value was -0.0119% [at 46 µM].

In the case of `COc1cc(C)ccc1C(C)C`, the “fluorescence, % of fluorescent control” value is -0.013%.

Turning to `CCCCC(CC)COC(=O)COc1cc(Cl)c(Cl)cc1Cl` (stereo not given), the “fluorescence, % of fluorescent control” value is 0.0243%.

As to `CCOc1ccc(NC(N)=O)cc1`, the “fluorescence, % of fluorescent control” value was -0.001%.

`C1CCOC1`: the “fluorescence, % of fluorescent control” value was 0.0194% [at 95.7 µM].

Consider `C=C(C)C(=O)OCCOP(=O)(O)O`, for which the “fluorescence, % of fluorescent control” value was -0.0008% [at 95.7 µM].

With `C=Cc1ccccc1`, the outcome was inactive.

Consider `CC/C=C\CCOC(=O)CCCCC`, for which the “fluorescence, % of fluorescent control” value was -0.0123%.

Regarding `CC1CN(c2ccccc2)NC1=O` (stereo not given), the “fluorescence, % of fluorescent control” value was 0.0135%.

Consider `Cc1c(C(=O)NCCO)[n+](=O)c2ccccc2n1[O-]`, for which the “fluorescence, % of fluorescent control” value is 0.0318% [at 46 µM].

As to `Cc1cc(S(=O)(=O)O)c(N)cc1Cl`, the “fluorescence, % of fluorescent control” value is -0.0105%.

Consider `NC1=NCC2c3ccccc3Cc3ccccc3N12` (stereo not given), for which the “fluorescence, % of fluorescent control” value is 0.0181% [at 46 µM].

For the compound `CCc1nnc(NS(=O)(=O)c2ccc(N)cc2)s1`, the “fluorescence, % of fluorescent control” value is -0.0675% [at 46 µM].

As to `COc1ccc(Nc2ccc(OC)cc2)cc1`, the “fluorescence, % of fluorescent control” value was 0.0139% [at 95.7 µM].

Take `O=C(O[C@@H](C(=O)O)[C@@H](OC(=O)c1ccccc1)C(=O)O)c1ccccc1`: the “fluorescence, % of fluorescent control” value was -0.0572% [at 95.7 µM].

As for `CCCCC(=O)O[C@]1(C(=O)CO)[C@H](C)C[C@H]2[C@@H]3CCC4=CC(=O)C=C[C@]4(C)[C@@]3(F)[C@@H](O)C[C@@]21C`, the “fluorescence, % of fluorescent control” value is -0.0152% [at 46 µM].

As for `C[C@@H]1CN(c2c(F)c(N)c3c(=O)c(C(=O)O)cn(C4CC4)c3c2F)C[C@H](C)N1`, the “fluorescence, % of fluorescent control” value was -0.0201% [at 46 µM].

Consider `NNS(=O)(=O)c1ccc(Oc2ccc(S(=O)(=O)NN)cc2)cc1`, for which the “fluorescence, % of fluorescent control” value was -0.0018%.

As to `CCN(CC)C(=O)N(CC)CC`, the “fluorescence, % of fluorescent control” value is -0.0114%.

For the compound `Cc1ccsc1C(=CCCN1CCC[C@@H](C(=O)O)C1)c1sccc1C`, the “fluorescence, % of fluorescent control” value is -0.0671% [at 46 µM].

As for `CN1CCN(c2c(F)cc3c(=O)c(C(=O)O)cn4c3c2SCC4)CC1`, the “fluorescence, % of fluorescent control” value is 0.0047% [at 46 µM].

For `CC(C)(C)C1CCCCC1=O` (stereo not given), the “fluorescence, % of fluorescent control” value is -0.0426%.

Consider `CC1(C)C(=O)N(Cl)C(=O)N1Br`, for which the “fluorescence, % of fluorescent control” value was -0.136%.

As to `Cc1c(N)cccc1N`, the “fluorescence, % of fluorescent control” value was 0.372% [at 95.7 µM].

With `CC(=O)Nc1ccc(C)c(Cl)c1`, the “fluorescence, % of fluorescent control” value was 0.0432%.

Take `CN(C)CCOc1ccccc1Cc1ccccc1`: the “fluorescence, % of fluorescent control” value is -0.135% [at 46 µM].

Turning to `CC(C)C(=O)OCC(C)(C)C(O)C(C)C` (stereo not given), the “fluorescence, % of fluorescent control” value is 0.0392%.

Regarding `OCCN1CCN(CCO)CC1`, the “fluorescence, % of fluorescent control” value is 0.0384% [at 95.7 µM].

As for `Cc1nnc(SCC2=C(C(=O)O)N3C(=O)[C@@H](NC(=O)Cn4cnnn4)[C@H]3SC2)s1`, the “fluorescence, % of fluorescent control” value was 0.0146% [at 46 µM].

Regarding `CS(=O)(=O)c1ccc([C@@H](O)[C@@H](CF)NC(=O)C(Cl)Cl)cc1`, the fluorescence, % of fluorescent control was -0.0062% [at 18.6 µM].

Take `CCCCC1CCC(=O)O1` (stereo not given): the “fluorescence, % of fluorescent control” value was -0.0175%.

As to `NC/C=C/C(=O)O`, the “fluorescence, % of fluorescent control” value was -0.0271% [at 46 µM].

The nature of the next assay: qHTS assay to test for compound auto fluorescence at 535 nm (green) in HepG2 cell free culture (AID 720686). To be noted: Cell-free medium, green autofluorescence 485/535 nm; series mostly up to 91.3 µM; fluorescence, % of fluorescein control: at the top concentration.
As to `Cc1ccc([N+](=O)[O-])cc1Cl`, the “fluorescence, % of fluorescein control” value is -0.0179% [at 95.7 µM].

In the case of `CCOc1ccc(NC(N)=O)cc1`, the “fluorescence, % of fluorescein control” value was 0.103%.

In the case of `Cc1cc(S(=O)(=O)O)c(N)cc1Cl`, the “fluorescence, % of fluorescein control” value was -0.0129%.

Turning to `CCCCC1CCC(=O)O1` (stereo not given), the “fluorescence, % of fluorescein control” value was -0.0029%.

With `NC/C=C/C(=O)O`, the “fluorescence, % of fluorescein control” value was 0.022% [at 46 µM].
